Experimental data: PubChem BioAssay AID588856 (National Center for Advancing Translational Sciences (NCATS), 2011)
Out of some 410,000 compounds screened, about 3,100 (0.76%) were called active. The list comes from a sample in which actives are over-represented; it also holds similar structures and randomly drawn compounds. Values without a mark were called inactive. The call rests on the fitted dose curve; in most records, active means well fitted cell-killing curve with a large enough effect; inactive means no such curve, though single readings can be large or run the other way.

experiment: qHTS for Inhibitors of TGF-b: Cytotox Counterscreen; details: HepG2 CAGA-GFP viability, ATP luminescence, 18 h; series mostly up to 46.1 µM; activity change, negative = cytotoxicity: at the top concentration
Excerpt: TGF-b is a main component in the TGF-b signaling pathway which plays diverse roles in cellular and development pathways. TGF-b is mediated by transcription factors called "Smads". Although the Smad-dependent pathway is the primary canonical TGF-b signaling mode, TGF-b1 can also activate alternative signaling pathways, including those involving MAPK (ERK, JNK and p38). This interaction may mediate or enhance Smad-dependent responses, or can exert Smad-independent effects. The complexity of this signaling cascade allows the TGF-b superfamily to perform unique, overlapping or redundant functions. We believe that targeting the TGF-beta pathway at the Smad-transcription factor level may eliminate the consequences of disrupting the entire pathway and offer specificity without affecting other signaling pathways. Smad3 is the primary transducer of TGF-b's signals and Smad3 regulates many functions attributed to TGF-b signaling. We hypothesize that Smad3 inhibitors will selectively eliminate Smad3-specific TGF-beta signals without undesired off-target effects. We aim to identify Smad3-small molecule antagonists using a quantitative high throughput screening (qHTS) approach.
A high-throughput assay was developed to screen the NIH Molecular Libraries Small Molecule Repository (MLSMR). This is a cell based assay, where TGF-b is tagged with GFP. This is a counterscreen that evaluates the cytotoxicity of the compounds that were screened in the primary cell-based screen (AID 588855).
MH087449NIH Chemical Genomics Center [NCGC]
NIH Molecular Libraries Probe Centers Network [MLPCN]
Assay Submitter (PI): Sushil Rane, National Institute of […]
Suspensions of trypsinized HEPG2 CAGA-GFP cells were dispensed into white, tissue culture-treated, solid 1536-well plates at 5uL/well (1000 cells/well final concentration) in DMEM medium supplemented with 1% FBS. Plates were incubated at 37 degrees C for 2 hours, after which 23 nL of compounds or DMSO were delivered to each well using a pin tool. One uL of recombinant TGF-beta in DMEM (1% FBS) was then dispensed (500 pg/mL final concentration), and plates were incubated at 37 degrees C for 18 hours. Two uL of CellTiter Glo (Promega), a luminescence-based viability reagent, was dispensed, followed by a 10 minute room temperature incubation. The plates were then measured on a PerkinElmer ViewLux plate reader for luminescence (clear filter) using a 5 second exposure. The %Activity was determined from the corrected luminescence values. Wells containing media only (no cells) were used to normalize %Activity of identified toxic compounds; media-only wells corresponded to 100%Activity (complete cell-killing), while DMSO-dosed cell controls were used to normalize 0%Activity (no toxicity).
Concentration-response curves were fitted to the signals arising from the resulting luminescence. The concentration-effect curves were then classified based on curve quality (r2), response magnitude and degree of measured activity, and compounds were subsequently categorized based on their curve class.
Potency means the concentration at half of the fitted maximal effect.

SMILES	activity change, negative = cytotoxicity [%]	Potency
OCCNc1nc(Nc2ccc(Cl)c(Cl)c2)nc2ccccc12	–	12.6 µM (active)
Cc1ccc(CNC(=O)CCc2c(C)nc3c(c(C)nn3-c3ccccc3)c2C)cc1	-0.273	–
CCCCc1nn2c(=O)cc(COC(=O)c3cccc(NC(=O)COc4ccccc4)c3)nc2s1	-3.96	–
c1ccc(C[C@H]2CNCCN2CCC23CC4CC(CC(C4)C2)C3)cc1	-95.7	–
CC1CCN(S(=O)(=O)c2ccc3c(ccn3CCC(=O)NCc3ccc(N(C)C)cc3)c2)CC1	-26.5	–
C=C1CCN(C(CC(C)C)C(=O)N2CCOCC2)S(=O)(=O)c2ccccc21 (configuration not stated)	-22.3	–
N#C/C(=C\c1ccccc1F)c1nc2ccccc2c(=O)[nH]1	-15	–
Cc1ccc(Cl)cc1NC(=O)/C(C#N)=C\c1cn(Cc2ccc(F)cc2)c2ccccc12	-32.7	–
COC(=O)c1cc(NC(=O)c2cnc(SC)nc2-c2ccccc2)cc(C(=O)OC)c1	-19.3	–
Cc1c(Cl)cccc1NC(=O)Cn1cc(C(=O)c2cccs2)c2ccccc21	-18.1	–
Oc1ccccc1C1=NN(c2ccccc2)C(c2ccccc2)C1 (configuration not stated)	–	10 µM (active)
O=C(CSc1nc(Nc2ccccc2)nc(N2CCOCC2)n1)Nc1cc(Cl)ccc1O	–	6.31 µM (active)
COc1ccc(CN(C(=O)CSc2nnc(-c3ccc(OC)c(OC)c3)o2)c2ccc(F)cc2)cc1	–	inactive
COc1ccc(NC(=O)CCCN2C(=O)CCn3nc(-c4cn(C)c5ccccc45)cc32)cc1OC	-1.61	–
CC(C)OCCCn1c(SCC(=O)c2ccccc2)nc2c(sc3ccccc32)c1=O	-19.4	–
CN1CCN(c2oc(-c3ccc(COc4ccc(Cl)cc4)o3)nc2C#N)CC1	-30	–
Cc1ccc(Nc2ccccc2N)cc1	-11.6	–
CCN(CC)/[N+]([O-])=N/Oc1cc(O/[N+]([O-])=N/N2CCCC2CO)c([N+](=O)[O-])cc1[N+](=O)[O-] (configuration not stated)	-4.3	–
COc1cc(OC)c2c(C)cc(=O)oc2c1C(CCN1CCCCC1)c1ccc(N(C)C)cc1 (configuration not stated)	-34.4	–
Cc1ccc(OS(=O)Nc2cccc3nccnc23)cc1 (configuration not stated)	–	15.8 µM (active)
C/C(=N\NC(=O)CC(C)C)c1c(C(F)(F)F)[nH]n(-c2nc3ccccc3s2)c1=O	–	10 µM (active)
Cc1nc2nc(SCC(=O)NC3CCC(C)CC3)nn2c(C)c1Cc1ccccc1Cl (configuration not stated)	-5.98	–
O=C(NCc1ccccn1)[C@]1(C(F)(F)F)C[C@H](CCc2ccccc2)CCCO1	-0.451	–
CCc1ccc(CN(Cc2ccco2)C(=O)c2ccccc2Cl)cc1	-52	–

SMILES	activity change, negative = cytotoxicity [%]	Potency
N=c1n(CCc2ccccc2)c2ccccc2n1Cc1ccccc1F	3.66	–
O=C(NCc1ccccc1)C(=O)NCC(c1ccco1)S(=O)(=O)c1ccc(Cl)cc1 (configuration not stated)	-15.4	–
CC(C)(C)c1ccc(S(=O)(=O)Nc2ccc(O)c(Sc3nc4ccccc4s3)c2)cc1	-100	–
CN(C)C(CNC(=O)Cc1ccc([N+](=O)[O-])cc1)c1ccccc1 (configuration not stated)	-13.6	–
Cc1nc2c(OCc3cccc(Cl)c3)cccn2c1N(C)CC1CC1	-32.8	–
Cc1onc(C(=O)Nc2ccc3c(c2)OCO3)c1[N+](=O)[O-]	-0.941	–
CN1c2ccc(C=O)c3c(C=O)ccc(c23)N(C)C1(C)C	–	11.2 µM (active)
COC(=O)c1cc(C)sc1NC(=O)CC1Nc2ccccc2NC1=O (configuration not stated)	-1.34	–
Cc1ccc(C)c(Cn2c(CCCNC(=O)C3CCCCC3)nc3ccccc32)c1	-9.35	–
CC1=C(C(=O)Nc2ccccc2)C(c2ccc(C)cc2)n2nc(SCc3ccccc3C)nc2N1 (configuration not stated)	9.49	–
CCn1c(SCC(=O)Nc2nc(C)cs2)nnc1C(C)NC(=O)c1ccccc1 (configuration not stated)	-6.84	–
Nc1ccccc1N	-29.9	–
Brc1nc2ncnc(NCc3ccco3)c2[nH]1	-23.3	–
COc1ccc(-c2cn3nc(N4CCC(C(=O)Nc5cccc(C)c5C)CC4)sc3n2)cc1	-1.02	–
Cc1ccc(Cn2cnc3c(cnn3C(C)(C)C)c2=O)c(F)c1	-24	–
CCN(CC)S(=O)(=O)c1ccc(C)c(NC(=O)COc2ccc(Br)cc2Cl)c1	-19.9	–
CSc1nnc(NC(=O)c2nc(S(=O)(=O)Cc3ccc(C)cc3)ncc2Cl)s1	–	15.8 µM (active)
COc1ccc(C(=O)/C=C/c2cccnc2)c(OC)c1	–	15.8 µM (active)
CC1(C)CC(=O)c2cc(C(=O)NCc3ccccc3)c(=O)[nH]c2C1	-16.3	–
CCC(=O)N1CCc2cc(S(=O)(=O)NC(C(=O)Nc3ccc(C(C)=O)cc3)C(C)C)ccc21 (configuration not stated)	-14.7	–
Cc1sc2ncn(CC(=O)N3CCN(c4ccc(F)cc4)CC3)c(=O)c2c1S(=O)(=O)N1CCN(c2ncccn2)CC1	-13.7	–
C=C1CCN(C(CC(C)C)C(=O)NCc2cc(OC)c(OC)c(OC)c2)S(=O)(=O)c2ccccc21 (configuration not stated)	-4.21	–
Cc1ccc(Cl)cc1N1CCN(C(=O)C2CCC(CNS(=O)(=O)c3cccs3)CC2)CC1 (configuration not stated)	-0.372	–
